{"source": "PubChem BioAssay AID588726", "about": "(The Scripps Research Institute Molecular Screening Center, 2011)", "note": "Hit rate of the full screen: of about 360,000 compounds, about 8,200 (2.3%) were called active. This is one part of a sample in which actives are shown more often than they occur. Cut-off read from the data, not from the text of the source: active = inhibition above about 27%; inactive = the rest."}
{"molecular_target": "Fructose-bisphosphate aldolase (Mycobacterium tuberculosis (strain ATCC 25618 / H37Rv)) (UniProt P9WQA3)", "sequence (P9WQA3 whole entry, looked up)": "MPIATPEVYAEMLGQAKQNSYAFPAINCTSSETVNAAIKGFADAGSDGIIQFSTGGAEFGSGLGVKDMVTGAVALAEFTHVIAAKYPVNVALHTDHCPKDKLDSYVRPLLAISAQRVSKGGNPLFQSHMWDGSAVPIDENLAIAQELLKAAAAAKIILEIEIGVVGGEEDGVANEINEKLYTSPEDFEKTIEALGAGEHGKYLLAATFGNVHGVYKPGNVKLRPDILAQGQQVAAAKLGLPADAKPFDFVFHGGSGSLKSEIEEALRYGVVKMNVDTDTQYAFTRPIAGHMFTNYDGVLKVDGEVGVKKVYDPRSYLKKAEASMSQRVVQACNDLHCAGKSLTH", "assay": "Mtb FBA enzyme inhibitors, primary screen, biochemical, fluorescence, strain H37Rv (AID 588726);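 note: 0% = vehicle and 100% = reference inhibitor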", "details": "purified M. tuberculosis FBA, fluorescence read-out, at 1 µM, hits give high values"}
{"smiles": "CCCCCC1CC(COc2ccccc2)OC1=O", "note": "(stereo not drawn)", "inhibition": "-2.11% (inactive)"}
{"smiles": "COCc1cc(=O)n2[nH]c(C)c(-c3ccccc3)c2n1", "inhibition": "102% (active)"}
{"smiles": "Cn1c(SCC(=O)Nc2ccc(Br)cc2F)nnc1-c1ccco1", "inhibition": "1.98% (inactive)"}
{"smiles": "Cc1sc2ccccc2c1CNC[C@H]1O[C@@H](n2ccc(=O)[nH]c2=O)[C@H](O)[C@@H]1O", "inhibition": "1.01% (inactive)"}
{"smiles": "O=C(CCCN1C(=O)CSc2ncccc21)N1CCN(c2cccc(C(F)(F)F)c2)CC1", "inhibition": "3.32% (inactive)"}
{"smiles": "Cc1ccc(S(=O)(=O)N2CCC(C)CC2)cc1C(=O)NCc1ccccn1", "inhibition": "2.4% (inactive)"}
{"smiles": "CCOC(=O)c1c(-c2ccccc2)oc2ccc(OCC(N)=O)cc12", "inhibition": "72.7% (active)"}
{"smiles": "Brc1ccc(C2=CC(c3ccco3)n3ncnc3N2)cc1", "note": "(stereo not drawn)", "inhibition": "31.5% (active)"}
{"smiles": "COc1cccc(-c2coc3cc4oc(=O)c(CC(=O)O)c(C)c4cc23)c1", "inhibition": "6.49% (inactive)"}
{"smiles": "COc1ccc(Br)c2c1C(=O)CC2", "inhibition": "2.69% (inactive)"}
{"smiles": "CCOC(=O)C1(Cc2ccc(Cl)cc2)CCN(C(=O)C2=NNC(=O)CC2)CC1", "inhibition": "-6.86% (inactive)"}
{"smiles": "CN(CCc1ccccn1)S(=O)(=O)c1ccc2c3c(cccc13)C(=O)N2", "inhibition": "50.8% (active)"}
{"smiles": "O=C1OCC2=C1C(c1ccccc1)CC(=O)N2c1cccc(F)c1", "note": "(stereo not drawn)", "inhibition": "-3.03% (inactive)"}
{"smiles": "OC[C@@H]1CN(Cc2cccs2)C[C@H](n2cnc3c(NC4CCCC4)ncnc32)O1", "inhibition": "-0.13% (inactive)"}
{"smiles": "CCN(CC)C(=O)Oc1ccc(NC(=O)N2CCOCC2)cc1", "inhibition": "-0.07% (inactive)"}
{"smiles": "Cc1ccc2c(NC(=O)C3CC3)cccc2n1", "inhibition": "3.11% (inactive)"}
{"smiles": "COc1cccc(NS(=O)(=O)c2ccc(-c3coc(C)n3)cc2)c1", "inhibition": "-2.5% (inactive)"}
{"smiles": "N#CCC(=O)NC1CCC(CC2CCC(NC(=O)CC#N)CC2)CC1", "note": "(stereo not drawn)", "inhibition": "3.18% (inactive)"}
{"smiles": "Cc1cc(C)cc(NC(=O)Cn2cnc3c(nnn3Cc3ccc(F)cc3)c2=O)c1", "inhibition": "1.33% (inactive)"}
{"smiles": "CCOC(=O)C1CCN(C(=O)Cc2c(C(=O)O)[nH]c3ccccc23)CC1", "inhibition": "3.52% (inactive)"}
{"smiles": "CCN(C(=O)CSc1cccc[n+]1[O-])c1ccccc1", "inhibition": "0.35% (inactive)"}
{"smiles": "CCCCOC(=O)Nc1sc2nc(C)cc(C)c2c1-n1cccc1", "inhibition": "5.62% (inactive)"}
{"smiles": "Cc1ccc(Cn2c(C)c3cnn(CC(=O)NCCN4CCOCC4)c(=O)c3c2C)cc1", "inhibition": "-0.73% (inactive)"}
{"smiles": "CC(C)Cn1c(N)c(C(=O)COC(=O)C2CCCN2C(=O)c2cccs2)c(=O)n(C)c1=O", "note": "(stereo not drawn)", "inhibition": "2.37% (inactive)"}
{"smiles": "CCSC1(SCC)N=C(N)C2(C#N)C(c3ccccc3)NC(C)=CC12C#N", "note": "(stereo not drawn)", "inhibition": "4.9% (inactive)"}
{"smiles": "CCOc1ccc(S(=O)(=O)N2CCCC(C(=O)N3CCC(C(N)=O)CC3)C2)cc1Cl", "note": "(stereo not drawn)", "inhibition": "2.08% (inactive)"}
{"smiles": "COCc1cc(=O)[nH]c2cc(NC(=O)C(F)(F)F)c(C)cc12", "inhibition": "31.5% (active)"}
{"smiles": "CCCCC(=O)Nc1ccc(C(=O)NCCCn2ccnc2)cc1", "inhibition": "-1.64% (inactive)"}
{"smiles": "CCCCC(=O)NNC(=S)NC(=O)C(c1ccccc1)c1ccccc1", "inhibition": "6.76% (inactive)"}
{"smiles": "OC(CN=c1sc2ccccc2n1CC(O)COc1ccccc1)COc1ccccc1", "note": "(stereo not drawn)", "inhibition": "-7.04% (inactive)"}
{"smiles": "O=C(c1ccc(Cl)cc1)N1N=C(c2ccccn2)CC1(O)C(F)(F)F", "note": "(stereo not drawn)", "inhibition": "4.39% (inactive)"}
{"smiles": "CC1CCN(S(=O)(=O)c2ccc3c(c2)n(C)c(=O)n3C)CC1", "inhibition": "-1.94% (inactive)"}
{"smiles": "O=C(O)c1ccc(-n2nc(-c3ccccc3)c3ccccc3c2=O)cc1", "inhibition": "2.23% (inactive)"}
{"smiles": "Cc1cc(C(=O)N2CCN(c3ccccn3)CC2)c(C)o1", "inhibition": "9.35% (inactive)"}
{"smiles": "CS(=O)(=O)Nc1cccc(C2=NN(C(=O)c3cccc(F)c3)C(c3cccs3)C2)c1", "note": "(stereo not drawn)", "inhibition": "5.49% (inactive)"}
{"smiles": "O=C1COc2ccc(NC(=O)N3CCN(c4ccc(F)cc4)CC3)cc2N1", "inhibition": "1.24% (inactive)"}
{"smiles": "CC(=O)Nc1ccc(S(=O)(=O)N2CCC(C(=O)N[C@@H](Cc3ccccc3)C(=O)O)CC2)cc1", "inhibition": "7.63% (inactive)"}
{"smiles": "CCC(C)(C)NC(=O)C(c1ccccn1)N(C(=O)c1csnn1)c1ccccc1", "note": "(stereo not drawn)", "inhibition": "-0.46% (inactive)"}
{"smiles": "OCC(O)CN(c1ccccc1)c1ccccc1", "note": "(stereo not drawn)", "inhibition": "5.53% (inactive)"}
{"smiles": "Cc1nccn1-c1ccc(NC(=O)[C@H]2O[C@@H](n3cnc4c(N)ncnc43)[C@H](O)[C@@H]2O)cc1", "inhibition": "0.84% (inactive)"}
{"smiles": "O=C(Nc1nncs1)c1ccccc1NS(=O)(=O)c1cccs1", "inhibition": "75% (active)"}
{"smiles": "C[C@H](O)[C@@H]1C(=O)N2CCc3c([nH]c4ccccc34)[C@@H]2C[C@@H]1N(C)C(=O)Nc1ccc(F)cc1", "inhibition": "55.9% (active)"}
{"smiles": "CCCOc1ccc(-c2c(C(=O)N/N=C/c3ccco3)nnn2-c2nonc2N)cc1", "inhibition": "4.8% (inactive)"}
{"smiles": "CCOC(=O)/C=C/C(=O)OCC(=O)NC(c1ccccc1)c1ccccc1", "inhibition": "1.96% (inactive)"}
{"smiles": "N#Cc1ccccc1NC(=O)c1cccc(COc2ccc(Cl)cc2Cl)c1", "inhibition": "-1.7% (inactive)"}
{"smiles": "O=C(Cc1ccccc1Cl)N1CCN(c2ccccn2)CC1", "inhibition": "10.2% (inactive)"}
{"smiles": "CN(C(=O)c1cc2c(=O)n3ccccc3nc2s1)C1CCCCC1", "inhibition": "94.8% (active)"}
{"smiles": "COc1ccc(NC(=O)CN(C)C(=O)c2cc(C)oc2C)cc1", "inhibition": "0.68% (inactive)"}
{"smiles": "COc1ccc(CCNC(=O)c2cc3sccc3n2C)cc1OC", "inhibition": "6.99% (inactive)"}
{"smiles": "CCC(=O)Nc1ccc2nc(C)n(Cc3ccccc3Cl)c(=O)c2c1", "inhibition": "-0.06% (inactive)"}
{"smiles": "OCC[C@H]1C[C@H](O)[C@@H](O)[C@]2(CCc3ccccc3O2)O1", "inhibition": "-1.81% (inactive)"}
{"smiles": "O=C(COC(=O)c1ccc2ncsc2c1)Nc1ccc(Cl)cc1", "inhibition": "0.06% (inactive)"}
{"smiles": "O=C(COC(=O)c1ccc(Cl)nc1)NCc1ccc2c(c1)OCO2", "inhibition": "-2.36% (inactive)"}
{"smiles": "COc1ccc(C)cc1S(=O)(=O)NCCc1ccccc1", "inhibition": "-6.6% (inactive)"}
{"smiles": "CCCN(C(=O)COC(=O)CNS(=O)(=O)c1ccc(NC(C)=O)cc1)C1CCS(=O)(=O)C1", "note": "(stereo not drawn)", "inhibition": "1.9% (inactive)"}
{"smiles": "CN(C)CCCN(Cc1cc2cc3c(cc2[nH]c1=O)OCCO3)C(=O)NC1CCCCC1", "inhibition": "26.5% (inactive)"}
{"smiles": "COc1ccc2oc(C(=O)NCc3ccco3)c(C)c2c1", "inhibition": "25.3% (inactive)"}
{"smiles": "COCc1cc(=O)oc2cc(NS(=O)(=O)c3ccc(C)cc3)ccc12", "inhibition": "62.4% (active)"}
{"smiles": "CC12CCC(C(=O)N(CCC#N)CCC#N)(CC1=O)C2(C)C", "note": "(stereo not drawn)", "inhibition": "1.36% (inactive)"}
{"smiles": "CC(=O)c1cnn(-c2cc(Oc3ccc(F)cc3)ncn2)c1C", "inhibition": "2.98% (inactive)"}
{"smiles": "CC(=O)Nc1cccc(Nc2ccc(C#N)cc2)c1", "inhibition": "0.34% (inactive)"}
{"smiles": "CC1=C(C(=O)N2CCOCC2)CC(CC(=O)NCc2cccs2)C(=O)N1CCCN1CCCC1=O", "note": "(stereo not drawn)", "inhibition": "2.87% (inactive)"}
{"smiles": "CCN(c1cccc(C)c1)S(=O)(=O)c1ccc(-c2coc(C)n2)cc1", "inhibition": "3.59% (inactive)"}
